Results filed as inconclusive are left out. The source made the active and inactive calls. Unless noted, the call rests on the fitted dose curve; in most records, active means well fitted curve in the direction sought with a large enough effect; inconclusive means small, poorly fitted or top-dose-only effect, or another doubt; inactive means no such curve, though single readings can be large; an effect the other way counts as inactive or inconclusive.
Legend:
[1] = qHTS Assay for Identification of Small Molecule Agonists for Thrombopoietin (TPO) Signaling Pathway (AID 917)
In short: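 Murine Ba/F3 cells expressing human TPO receptor and GPIIb-promoter luciferase, IL-3-starved overnight, given compound plus TPO at 26 pM (EC50). After 24 h at 37 C, 5% CO2, luminescence read.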

[2] = biological target: Muscarinic acetylcholine receptor M1 (Rattus norvegicus) (UniProt P08482); experiment: qHTS Assay for Antagonists of Acetylcholine Muscarinic M1 Receptor: Measurement of IP-One Response (AID 944); further: nearly all actives have a fitted effect of over 75% in size
In short: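 M1-CHO (rat), 2000 cells/well, overnight recovery; cpd 10 min; carbachol EC80 (200 nM), 30 min, HEPES buffer + 50 mM LiCl pH 7.4; IP-One HTRF, Ex 337, Em 620/665 nm.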

[3] = biological target: Pyruvate kinase (Leishmania mexicana) (UniProt Q27686); experiment: qHTS Validation Assay for Inhibitors of Leishmania Mexicana Pyruvate Kinase (AID 945)
In short: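 Compounds are tested as eight-point concentration series. Reactions contain 0.2 nM LmPYK E451W, 0.5 mM PEP, 0.1 mM ADP, 7 mM MgCl2 and 50 mM KCl at pH 7.2, run 1 h at room temperature, then read by PKLight luminescence.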

[4] = biological target: Pyruvate kinase PKM (Homo sapiens) (UniProt P14618); experiment: qHTS Assay for Activators of Human Muscle Pyruvate Kinase (AID 954; active means well fitted curve in the direction sought with a large enough effect, not every such curve was filed as active)
In short: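 Luminescence from a luciferase ATP-detection/stop reagent reported PKM2 activity. Reactions contained 0.1 nM purified human enzyme, 0.5 mM PEP, 0.1 mM ADP and 7 mM MgCl2 at pH 7.2, run 1 h at RT.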

[5] = biological target: Alpha-galactosidase A (Homo sapiens) (UniProt P06280); experiment: Counterscreen for Glucocerebrosidase Inhibitors: qHTS Assay for Human alpha-Galactosidase at pH 4.5 (AID 992)
In short: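 Enzyme at 2 nM final was combined with compound (0.7 nM to 77 uM) and 80 uM 4-methylumbelliferyl alpha-D-galactopyranoside in 50 mM citric acid, 0.005% Tween-20, pH 4.5. After 20 min at room temperature, fluorescence was read (Ex 365/Em 440 nm); AC50 came from Hill fits.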

[6] = biological target: alpha-glucosidase (Oryza sativa, rice) (UniProt Q653V4); experiment: Counterscreen for Glucocerebrosidase Inhibitors: qHTS Assay for Rice alpha-Glucosidase at pH 5.0 (AID 997)
In short: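 Rice alpha-glucosidase (4 nM final) with 400 uM 4-methylumbelliferyl-alpha-D-glucopyranoside in citrate buffer pH 5.0, 20 min at room temperature, stopped at pH 10; fluorescence 365/440 nm, compounds 0.7 nM–77 uM, AC50 from Hill fits.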

[7] = S16 Schwann cell viability assay (CellTiter-Glo assay) (AID 624031);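 further: native untransfected S16 rat Schwann cells; cellular ATP luminescence as a viability measure; nearly all actives have a fitted effect of over 70% in size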
In short: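 Parental S16 cells, 24 h compound, 37 °C. ATP-luminescence viability; DMSO = 0% activity, empty wells as reference; curves classified by fit quality and efficacy.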

CP250 = experiment: qHTS profiling for inhibitors of Plasmodium falciparum proliferation (AID 504749); further: nearly all actives have a fitted effect of over 60% in size; details: P. falciparum in erythrocytes, SYBR Green DNA, 72 h; series mostly up to 12.8 µM
In short: (§1)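 Parasite proliferation within erythrocytes, 72 h exposure. Endpoint: SYBR Green I fluorescence after overnight lysis at room temperature. Controls: 0.29 uM artemisinin, DMSO.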

CP260 = experiment: as above; details: P. falciparum in erythrocytes, SYBR Green DNA, 72 h; series mostly up to 28.7 µM
In short: as §1

DFO2036 = experiment: as above; details: P. falciparum in erythrocytes, SYBR Green DNA, 72 h; series mostly up to 28.7 µM
In short: as §1

DIV14 = experiment: as above; details: P. falciparum in erythrocytes, SYBR Green DNA, 72 h; series mostly up to 28.7 µM
In short: as §1

TAB109 = experiment: as above; details: P. falciparum in erythrocytes, SYBR Green DNA, 72 h; series mostly up to 12.8 µM
In short: as §1

Measured: Potency

Chain of Muscarinic acetylcholine receptor M1 (Rattus norvegicus) (P08482 whole entry, looked up): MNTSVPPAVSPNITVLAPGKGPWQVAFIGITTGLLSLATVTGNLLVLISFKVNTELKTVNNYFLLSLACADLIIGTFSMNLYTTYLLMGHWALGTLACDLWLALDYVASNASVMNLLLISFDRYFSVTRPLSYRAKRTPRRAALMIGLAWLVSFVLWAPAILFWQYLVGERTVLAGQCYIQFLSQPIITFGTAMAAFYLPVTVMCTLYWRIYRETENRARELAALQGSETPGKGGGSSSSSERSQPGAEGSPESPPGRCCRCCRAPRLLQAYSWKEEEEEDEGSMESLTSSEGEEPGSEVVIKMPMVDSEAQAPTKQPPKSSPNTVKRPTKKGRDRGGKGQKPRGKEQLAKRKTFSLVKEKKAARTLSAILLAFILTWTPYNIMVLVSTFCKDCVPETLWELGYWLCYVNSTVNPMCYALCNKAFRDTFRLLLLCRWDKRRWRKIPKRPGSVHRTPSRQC
Chain of Alpha-galactosidase A (Homo sapiens) (P06280 whole entry, looked up): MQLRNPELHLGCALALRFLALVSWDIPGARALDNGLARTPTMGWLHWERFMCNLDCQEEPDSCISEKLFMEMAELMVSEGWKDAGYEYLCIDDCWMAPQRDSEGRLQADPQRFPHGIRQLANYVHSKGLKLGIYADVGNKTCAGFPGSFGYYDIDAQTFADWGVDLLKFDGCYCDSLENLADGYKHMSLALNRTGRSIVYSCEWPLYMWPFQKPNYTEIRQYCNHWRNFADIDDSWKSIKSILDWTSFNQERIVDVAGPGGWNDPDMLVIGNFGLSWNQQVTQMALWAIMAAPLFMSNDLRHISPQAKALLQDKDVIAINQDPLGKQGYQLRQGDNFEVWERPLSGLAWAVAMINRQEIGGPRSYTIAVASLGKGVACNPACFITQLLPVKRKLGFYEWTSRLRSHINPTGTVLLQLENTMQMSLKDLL
Chain of Pyruvate kinase PKM (Homo sapiens) (P14618 whole entry, looked up): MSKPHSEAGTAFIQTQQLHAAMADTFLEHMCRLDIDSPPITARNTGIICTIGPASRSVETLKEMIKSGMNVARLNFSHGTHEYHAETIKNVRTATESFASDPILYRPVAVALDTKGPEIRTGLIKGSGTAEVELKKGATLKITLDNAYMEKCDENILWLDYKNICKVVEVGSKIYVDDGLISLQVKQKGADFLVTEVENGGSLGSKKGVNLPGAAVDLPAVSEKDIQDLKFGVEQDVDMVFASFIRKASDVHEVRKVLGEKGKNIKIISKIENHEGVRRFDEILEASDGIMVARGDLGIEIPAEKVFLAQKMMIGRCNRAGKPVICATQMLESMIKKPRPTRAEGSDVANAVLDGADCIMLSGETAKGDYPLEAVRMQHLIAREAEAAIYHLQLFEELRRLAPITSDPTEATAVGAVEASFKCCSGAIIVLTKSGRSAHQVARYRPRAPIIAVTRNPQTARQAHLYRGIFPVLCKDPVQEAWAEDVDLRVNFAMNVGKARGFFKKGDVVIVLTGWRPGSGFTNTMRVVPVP
Chain of Pyruvate kinase (Leishmania mexicana) (Q27686 2-499 E452W): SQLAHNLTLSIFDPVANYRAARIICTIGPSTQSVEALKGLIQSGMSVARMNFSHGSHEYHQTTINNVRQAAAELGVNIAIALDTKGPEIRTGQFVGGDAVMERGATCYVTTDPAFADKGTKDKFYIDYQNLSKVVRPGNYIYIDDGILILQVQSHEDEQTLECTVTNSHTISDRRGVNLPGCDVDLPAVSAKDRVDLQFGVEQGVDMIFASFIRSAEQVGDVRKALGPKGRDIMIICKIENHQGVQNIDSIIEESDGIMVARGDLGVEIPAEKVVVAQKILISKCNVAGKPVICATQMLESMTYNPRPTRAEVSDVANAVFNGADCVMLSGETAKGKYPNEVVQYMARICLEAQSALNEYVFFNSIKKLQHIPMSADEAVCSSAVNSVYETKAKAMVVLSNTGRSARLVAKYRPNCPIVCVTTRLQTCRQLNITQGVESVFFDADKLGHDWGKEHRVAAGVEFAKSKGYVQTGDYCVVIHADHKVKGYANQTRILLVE

C#CCN(C)[C@@H](C)Cc1ccccc1
inactive: [1] | [2] | [3] | [4] | [5] | [6]

C[C@@]12CC[C@H]3[C@@H](CC[C@@H]4C[C@H]5S[C@H]5C[C@]43C)[C@H]1CC[C@H]2O
inactive: [7] | CP250 | CP260 | DFO2036 | DIV14 | TAB109
